A selection: hits, their analogues and other compounds. The true share with any hit is near 3.9%.
BoNT-F LC inh – blocks Botulinum neurotoxin F light chain protease. Multiplex microsphere protease cleavage assay, flow cytometry. 360,000 tested, 0.22% active. inhibition, % at 10 µM; in the data active = inhibition above about 35%, passing the limit was not always enough; inconclusive = no clear call, values can overlap the other calls
BH1578 lux ind – quorum light induction in luxS cqsA deficient V. cholerae | V. cholerae BH1578 lux reporter, luminescence, 6 h | activation, % at 18.7 µM | 350,000 tested, 0.16% active; in the data active = activation mostly above about 9.7%, no sharp cut-off; inconclusive = no clear call, values can overlap the other calls; inactive = mostly below about 3.7%
Autofluor counter – compound fluorescence in toxin protease inhibitor counterscreen | compound autofluorescence counterscreen, microsphere flow cytometry; hits give high values | fluorescence intensity (concentration not given with the values) | 360,000 tested, 3.1% active | AID 624483; in the data active = fluorescence intensity above about 16000; inconclusive = no clear call, values can overlap the other calls
BoNT-A LC inh2 – blocks Botulinum neurotoxin A light chain protease; multiplex microsphere protease substrate cleavage, flow cytometry; inhibition, % at 10 µM; 360,000 tested, 0.17% active
Anthrax LF inh2 – anthrax lethal factor protease inhibition; multiplex microsphere protease cleavage assay, LF; 360,000 tested, 0.12% active; inhibition, % at 10 µM; AID 588501; P15917
MazF activator – MazEF (E. coli) toxin RNase activation; P0AE70; FAM/BHQ RNA-DNA oligo cleavage fluorescence, 5 h; activation, % at 20 µM; 350,000 tested, 0.32% active; AID 504720; in the data active = activation above about 50%
Target sequence (P0AE70 whole entry, looked up): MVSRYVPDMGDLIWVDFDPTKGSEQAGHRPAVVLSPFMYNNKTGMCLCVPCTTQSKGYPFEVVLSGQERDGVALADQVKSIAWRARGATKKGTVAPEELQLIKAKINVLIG
Each line names hits and unclear results; the compound was inactive in the other large screens. Cut-off read from the data, not from the text of the source, unless noted: active = inhibition above about 30%; inconclusive = no clear call, values can overlap the other calls; inactive = below that.

COCCOC(=O)C1=C(C)Nc2ncnn2C1c1ccccc1 (centres undefined)	none
CC(=O)N1CCN(C(=O)c2ccc(-n3c(C)ccc3C)cc2)CC1	none
CCOC(=O)Cn1c(=O)oc2cc(S(=O)(=O)Nc3cc(OCC)ccc3OCC)ccc21	Autofluor counter 16486, BoNT-A LC inh2 inconclusive
Cc1cc(NC(=O)CSc2nnc(-c3cccc(F)c3)n2N)no1	none
Cc1nc(Nc2cccc(C(C)O)c2)c2nnn(Cc3ccc(F)cc3)c2n1 (centres undefined)	none
CCN(CC)S(=O)(=O)c1ccc(S(=O)(=O)Nc2ccc3c(c2)oc2ccccc23)cc1	Autofluor counter 20070, BoNT-A LC inh2 inconclusive
Cc1ccc(NC(=O)c2ccc(=O)[nH]c2)cc1S(=O)(=O)N1CCCCC1	none
O=C(NC1CCCc2ccccc21)C1CCN(c2nnc(-n3cccc3)s2)CC1 (centres undefined)	none
CCOC(=O)CNc1c(-c2ccc(O)cc2)nc2ccc(Cl)cn12	Autofluor counter 23767
CC1(C)CC2CC(C)(CN2/C=N/c2sc3c(c2C#N)CC(C)(C)NC3(C)C)C1 (centres undefined)	none
CC(C)CC(NC(=O)C1CCC(C)CC1)C(=O)NCCN1CCOCC1 (centres undefined)	none
CC1CCCN(C(=O)c2cccc(S(=O)(=O)NCc3ccccc3)c2)C1 (centres undefined)	none
O=C(Nc1ccc(Cn2cccn2)cc1)c1ccc(COc2ccc(Br)cc2)cc1	none
CSc1nnc(-c2ccc(O)cc2)n1C	Autofluor counter 21757
Cc1ccccc1C(=O)NC1CCN(CC(=O)Nc2nccs2)CC1	Autofluor counter 20345, BoNT-A LC inh2 inconclusive
COc1ccc(NC(=O)c2ccco2)c(OC)c1	none
COC(=O)CN1C(=O)C2(OCCCO2)c2ccccc21	none
Cc1ccc(-c2cc(=O)[nH][nH]2)c(C)c1	Autofluor counter 22424
CCC(C)NC(=O)c1ccc(CNS(=O)(=O)c2ccc3c(c2)C(C)(C)C(=O)N3C)cc1 (centres undefined)	MazF activator 107
COc1ccc(-c2cc(C(=O)NCc3ccccc3)no2)cc1OC	Autofluor counter 21267
c1nc2sc3c(c2c2nnnn12)CCC3	Autofluor counter 23437
C[C@@H]1CN([C@H](C)CO)C(=O)CCCn2nncc2CO[C@@H]1CN(C)S(=O)(=O)c1cccc(F)c1	none
Cn1nc(C(C)(C)C)cc1C(=O)Nc1nc2c(s1)C(=O)CC(C)(C)C2	Autofluor counter 22625
Cc1ccnc(-n2c(C)cc(C=C3C(=O)N(C)C(=S)N(C)C3=O)c2C)c1	BoNT-A LC inh2 32 (no result: BH1578 lux ind)
Cc1nn(Cc2ccccc2)c(C)c1NC(=O)c1cc(-c2ccc3c(c2)OCO3)on1	Autofluor counter 16514, BoNT-A LC inh2 inconclusive
CC(C)(C)NCC(O)COc1c(F)cc(Br)cc1F (centres undefined)	Autofluor counter 22894
COC(=O)C1C(c2ccccc2)C(C(=O)OCc2ccco2)C1c1ccccc1 (centres undefined)	Autofluor counter 20681
COc1cc(/C=C2\C(=N)N3N=C(C)SC3=NC2=O)cc(OC)c1OCCOc1ccccc1C	BoNT-F LC inh 55.3
Cn1c(=O)c(=O)n(C)c2cc(S(=O)(=O)Nc3ccc4c(c3)OCCO4)ccc21	Autofluor counter 22407, BoNT-A LC inh2 inconclusive
CCCCOc1ccc(/C(O)=C(\C#N)c2nc3ccccc3[nH]2)cc1	BoNT-F LC inh 42.1
Cn1c(SCc2cccc(Cl)c2)nc(C(F)(F)F)cc1=O	Autofluor counter 18749
O=C(OCC#CCSc1nc2ccccc2s1)c1ccco1	Autofluor counter 19554
Cc1ccnc(N2CCC(C(=O)NNC(=O)c3ccncc3)CC2)n1	none
COC(=O)c1sc2ccccc2c1C(=O)OC	Autofluor counter 22728, BoNT-A LC inh2 inconclusive
COc1cccc(C(=O)N(CN2CCCC2=O)c2cccc(Cl)c2)c1	none
CCN(CC)S(=O)(=O)c1ccc(C)c(NC(=O)COC(=O)CN2C(=O)NC(C)(C)C2=O)c1	none (no result: BoNT-F LC inh, Autofluor counter, BoNT-A LC inh2, Anthrax LF inh2)
CCn1cnc2cc(NCc3ccc(OC)cc3)ccc21	Autofluor counter 23891
Cc1cc(C)nc(N2CCC(C(=O)Nc3ccc4c(c3)CCC4)CC2)n1	Autofluor counter 21599
Cc1cc(C)c2c(=O)[nH]c(SCC(=O)N3CCCCC3)nc2n1	Autofluor counter 21909
O=C(c1ccc2c(c1)N(Cc1ccccc1)C(=O)c1ccccc1S2)N1CCCC1	Autofluor counter 21624, BoNT-A LC inh2 inconclusive
CCCOC(=S)N/C(=N\S(=O)(=O)c1ccccc1)c1ccccc1	Autofluor counter 23253
O=C(NC(=S)Nc1cc(C(F)(F)F)ccc1N1CCOCC1)c1ccco1	none
CCCC(=O)N1CCCC1(C)C(=O)Nc1ccc(-n2cncn2)cc1 (centres undefined)	none (no result: MazF activator)
CC(C)(C)SCCNC(=O)CN(c1ccc(F)c(Cl)c1)S(C)(=O)=O	Autofluor counter 23547
O=C(NC12CC3CC(CC(C3)C1)C2)c1cncc(Br)c1	none
COc1ccc(OCc2n[nH]c(=S)n2-c2ccc(C)cc2)cc1	none
C[C@@H](N)C(=O)NC[C@H]1CC[C@H](C(=O)N[C@@H](Cc2ccccc2)C(=O)O)CC1	none
O=C1N=C(N2CCOCC2)S/C1=C\c1ccc(-c2ccccc2Cl)o1	MazF activator 61.4
N#Cc1ccc(-c2nc3c4ccccc4ccn3c2Cc2cccc(Cl)c2)cc1	none (no result: BH1578 lux ind, MazF activator)
Cc1ccc(N2CC(O)Cn3c2nc2c3c(=O)[nH]c(=O)n2C)cc1 (centres undefined)	BoNT-F LC inh inconclusive
Cc1cc(NN)nc(NS(=O)(=O)c2ccc(Cl)cc2)n1	none
O=C1Nc2ccc(Br)cc2C12NNc1ccccc1O2 (centres undefined)	MazF activator 83.7
Cn1c(SCCOc2ccc(F)cc2)nnc1-c1ccncc1	none
O=C(NCC1CC1)c1cccc2c1C(=O)c1ccc(N3CCCC3)cc1S2(=O)=O	none
COc1cccc(NC(=O)Cc2nnc(SCC(=O)NC(C)c3ccccc3)n2C)c1 (centres undefined)	Autofluor counter 21780, BoNT-A LC inh2 inconclusive
CC1(C)C(c2cccs2)=[N+]([O-])C2(CCCCC/C2=N\O)N1O (centres undefined)	Autofluor counter 24784
CCOC(=O)c1c(C)[nH]c(C(=O)OCC(=O)Nc2cc(Cl)ccc2OC)c1C	Autofluor counter 16877
O=c1oc2cc(O)ccc2cc1-c1nc2c(s1)CCc1ccccc1-2	BoNT-A LC inh2 47
Cc1nn(-c2ccc(F)cc2)c(Cl)c1C(=O)N(C)CC(=O)Nc1cccc(F)c1	none (no result: BoNT-F LC inh, Autofluor counter, BoNT-A LC inh2, Anthrax LF inh2)
Cc1ccc(S(=O)(=O)N(CC(O)CN2CCCCC2)c2ccccc2)cc1 (centres undefined)	none (no result: BH1578 lux ind)
O=S(=O)(c1ccc(F)cc1)N1CCN(c2ccc(-c3ccccc3)nn2)CC1	MazF activator 63
Cc1cccc(-c2noc(CCCC(=O)NC3CCCC3)n2)c1	none
CCN1C(=O)[C@H]2[C@@H](c3ccc(-c4ccc(OC)cc4)cc3)N[C@@](C)(C(=O)OC)[C@H]2C1=O	none

From PubChem BioAssay
